In PubChem BioAssay (Tox21) one finds Potency and outcome data, which are given here for 8 compounds.

Assay [1] can be described thus: qHTS assay to identify small molecule antagonists of the estrogen receptor alpha (ER-alpha) signaling pathway using the BG1 cell line in the presence of 0.1 nM 17-beta-estradiol - cell viability counter screen (AID 1259241). Also: nearly all actives have a fitted effect of over 40% in size. A digest of the protocol:
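VM7Luc4E2 cells (endogenous full-length ER-alpha, 4xERE-luciferase), cultured 5 days in charcoal-stripped serum, exposed to compounds with 0.1 nM 17beta-estradiol (final) for 22 hr at 37C. Viability read in same wells as live-cell protease fluorescence after 30 min.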
For orientation: Quantitative high-throughput screening tests each substance at several concentrations.

The nature of assay [2]: qHTS assay to identify small molecule antagonists of the androgen receptor (AR) signaling pathway using the MDA cell line in the presence of 0.5 nM R1881 - cell viability counter screen (AID 1259242). Also: nearly all actives have a fitted effect of over 45% in size. Also: potency is read from the fitted curve at half-maximal effect. The gist of the method: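 Concentration-response screen of compounds for toxicity in MDA-kb2 reporter cells: 16 hr at 37C with 0.5 nM R1881, endpoint live-cell protease fluorescence measured in the reporter wells.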

The target of assay [3] is Estrogen receptor (Homo sapiens) (UniProt P03372). Put plainly: qHTS assay to identify small molecule antagonists of the estrogen receptor alpha (ER-alpha) signaling pathway using the BG1 cell line in the presence of 0.1 nM 17-beta-estradiol (AID 1259244). Also: nearly all actives have a fitted effect of over 50% in size. Also: potency is read from the fitted curve at half-maximal effect. A digest of the protocol: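 Compounds were tested against 0.1 nM (final) 17beta-estradiol in VM7Luc4E2 cells, which express full-length ER-alpha and an ERE-luciferase reporter; luminescence was recorded following 22 h exposure.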
Estrogen receptor (Homo sapiens), sequence (P03372 whole entry, looked up): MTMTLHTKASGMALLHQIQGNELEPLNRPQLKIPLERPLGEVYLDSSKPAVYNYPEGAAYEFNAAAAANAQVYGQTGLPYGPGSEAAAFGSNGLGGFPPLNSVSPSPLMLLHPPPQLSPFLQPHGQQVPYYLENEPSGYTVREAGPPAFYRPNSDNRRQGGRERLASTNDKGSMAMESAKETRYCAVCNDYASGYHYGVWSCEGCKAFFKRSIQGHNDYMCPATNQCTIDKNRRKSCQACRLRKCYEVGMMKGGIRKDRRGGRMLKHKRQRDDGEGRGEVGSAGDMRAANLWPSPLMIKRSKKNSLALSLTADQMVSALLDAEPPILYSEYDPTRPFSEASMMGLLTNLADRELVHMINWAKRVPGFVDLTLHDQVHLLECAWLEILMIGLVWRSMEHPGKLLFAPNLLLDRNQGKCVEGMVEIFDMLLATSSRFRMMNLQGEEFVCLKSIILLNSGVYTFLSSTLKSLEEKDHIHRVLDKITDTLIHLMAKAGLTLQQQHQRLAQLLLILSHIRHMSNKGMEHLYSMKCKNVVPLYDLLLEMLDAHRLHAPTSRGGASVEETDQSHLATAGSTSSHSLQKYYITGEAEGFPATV

A short description of assay [4]: qHTS assay to identify small molecule HDAC inhibitors (AID 1259364).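 Also: wild-type HCT-116 cells with endogenous class I/II HDAC activity; top concentration of the series differs between compounds; nearly all actives have a fitted effect of over 45% in size.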 The gist of the method: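 Screening used wild-type human colon HCT-116 cells incubated overnight, dosed with compounds for 2 hours, and assayed with a homogeneous luminogenic HDAC I/II reagent for 30 minutes at room temperature.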
Assay [5] is described as follows: qHTS assay to identify small molecule HDAC inhibitors - cell viability counter screen (AID 1259365). Also: nearly all actives have a fitted effect of over 50% in size. Also: potency is read from the fitted curve at half-maximal effect. A digest of the protocol:
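Wild-type HCT-116 cells, 1,500/well, cultured overnight, then compound-treated 2 h at 37 C. Viability measured as ATP luminescence with CellTiter-Glo after 30 min at room temperature.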

The nature of assay [6]: qHTS assay to identify small molecule agonists of the sonic hedgehog signaling (Shh) pathway - cell viability counter screen (AID 1259366). Also: nearly all actives have a fitted effect of over 50% in size. Also: potency is read from the fitted curve at half-maximal effect. A digest of the protocol:
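NIH/3T3-derived Gli1-Luc reporter cells, 2,000 per well, received compound after 4 h and were treated about 23 h at 37C. Viability measured in the same wells by CellTiter-Fluor fluorescence after 1 h.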

A short description of assay [7]: qHTS assay to identify small molecule agonists of the sonic hedgehog signaling (Shh) pathway (AID 1259368; calls by dose curve;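 also: NIH/3T3-derived 3T3Gli1-Luc cells carrying a stable Gli1-driven firefly luciferase reporter; series mostly up to about 92 µM; nearly all actives have a fitted effect of over 15% in size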). A digest of the protocol: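 Hedgehog pathway agonism scored by increased firefly luciferase luminescence in 3T3Gli1-Luc cells treated 24 hr at 37 C; detection used a 30 min room-temperature reagent incubation.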
Assay [8] in a line: qHTS assay to identify small molecule antagonists of the sonic hedgehog signaling (Shh) pathway (AID 1259369; calls by dose curve; also: nearly all actives have a fitted effect of over 45% in size; also: potency is read from the fitted curve at half-maximal effect). The gist of the method:
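NIH/3T3 stable Gli1-Luc clone, 2,000 cells/well, 4hr settle; cpd + conditioned medium 24hr; Luc reagent 30min RT; luminescence.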

A short description of assay [9]: qHTS assay to identify small molecule agonists of the androgen receptor (AR) signaling pathway in the presence of an antagonist - cell viability counter screen (AID 1259379). Also: nearly all actives have a fitted effect of over 25% in size. Also: potency is read from the fitted curve at half-maximal effect. The gist of the method: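 MDA-kb2 viability measured by CellTiter-Fluor fluorescence in the same wells as the luciferase signal; nilutamide 3.0uM final; 15-point compound titration; 16 hr at 37C.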

Assay [10] can be described thus: qHTS assay to identify small molecule agonists of the estrogen receptor beta (ER-beta) signaling pathway - cell viability counter screen (AID 1259380). Also: nearly all actives have a fitted effect of over 30% in size. Also: potency is read from the fitted curve at half-maximal effect. The gist of the method: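 Measured: luminescence from CellTiter-Glo after 30 min at room temperature, added to wells already read for the LiveBLAzer FRET reporter (2 hr substrate); ER-beta-UAS-bla HEK293T cells had 16 hr compound treatment at 37C, 5% CO2.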

Assay [11] is described as follows: qHTS assay to identify small molecule antagonists of the estrogen receptor beta (ER-beta) signaling pathway - cell viability counter screen (AID 1259382). Also: nearly all actives have a fitted effect of over 55% in size. Also: potency is read from the fitted curve at half-maximal effect. The gist of the method: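 Readout: luminescence, CellTiter-Glo, same wells as bla assay. System: ER-beta-UAS-bla GripTite HEK293T, 2% charcoal-stripped FBS. Exposure: compounds plus 1nM 17-beta-estradiol, 16 hr, 37C.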

For assay [12], the target named is Estrogen receptor (Homo sapiens) (UniProt P03372). As to the kind of experiment: qHTS assay to identify small molecule agonists of the estrogen receptor alpha (ER-alpha) signaling pathway in the presence of an antagonist (AID 1259383; calls by dose curve; also: top concentration of the series differs between compounds; nearly all actives have a fitted effect of over 15% in size). The gist of the method: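 Quantitative HTS confirmation: compounds titrated at 15 concentrations onto estrogen-deprived VM7Luc4E2 cells carrying a four-ERE luciferase construct, with ICI-182,780 present at 10.0nM final. Signal is luminescence after 22hr exposure.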

The nature of assay [13]: qHTS assay to identify small molecule agonists or antagonists of the thyroid stimulating hormone receptor (TSHR) signaling pathway - wild type cell line counter screen (AID 1259384; calls by dose curve). The gist of the method:
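Wild-type HEK293 cells were plated 18 h at 37 C/5% CO2, pin-dosed with compound plus Ro20-1724 medium, held 30 min at room temperature, then given cAMP-d2 and anti-cAMP-cryptate; fluorescence was read after 1 h. Fifteen concentrations, triplicate.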

Assay [14] can be described thus: qHTS assay to identify small molecule antagonists of the sonic hedgehog signaling (Shh) pathway - cell viability counter screen (AID 1259367). Also: nearly all actives have a fitted effect of over 55% in size. A digest of the protocol: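 Conditioned medium drove Shh signaling in 3T3 Gli1-Luc cells exposed to compounds at 37C and 5% CO2. Viability was determined from CellTiter-Fluor fluorescence, with reagent incubated 1 hr after 23 hr of treatment.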

Assay [15] has as its target Thyrotropin receptor (Homo sapiens) (UniProt P16473). Put plainly: qHTS assay to identify small molecule antagonists of the thyroid stimulating hormone receptor (TSHR) signaling pathway (AID 1259385; calls by dose curve; also: nearly all actives have a fitted effect of over 20% in size). The gist of the method: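 TSHR-HEK293 cells were plated and held 18 h at 37C/5% CO2, then given compound plus Ro20-1724 and stimulated with TSH at 1.5 ng/mL final. After 30 min at room temperature, cAMP was detected with cAMP-d2/anti-cAMP-cryptate (1 h) by fluorescence.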

Assay [16] has as its target Estrogen receptor beta (Homo sapiens) (UniProt Q92731). Put plainly: qHTS assay to identify small molecule agonists of the estrogen receptor beta (ER-beta) signaling pathway (AID 1259377; active = well fitted activation curve with a large enough effect in the signal ratio in the repeat runs, not every such curve was filed as active; the % refers to the signal ratio). A digest of the protocol:
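ER-beta-UAS-bla HEK293T cells in medium with 2% charcoal-stripped FBS were exposed to compounds for 16 h at 37C. Beta-lactamase reporter activity was read as fluorescence after 2 h with LiveBLAzer B/G FRET substrate at room temperature.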

Assay [17] shares this target. Put plainly: qHTS assay to identify small molecule antagonists of the estrogen receptor beta (ER-beta) signaling pathway (AID 1259378; active = well fitted inhibition curve with a large enough effect in the signal ratio in the repeat runs, not every such curve was filed as active; the % refers to the signal ratio). A digest of the protocol: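 ER-beta-UAS-bla HEK293T (GripTite) cells in 2% charcoal-stripped FBS medium were preincubated 6 hr at 37C, dosed with compound, then stimulated with 1 nM E2 (final) for 16 hr; beta-lactamase reporter read by B/G FRET fluorescence after 2 hr substrate loading.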

A short description of assay [18]: qHTS assay to identify small molecule phospholipidosis (PLD) inducers (AID 1259344; active = well fitted curve in the direction sought with a large enough effect; an effect the other way counts as inactive or inconclusive). The gist of the method: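 After 4 h attachment on collagen I, HepG2 cells were dosed with compound alongside LipidTOX Red, kept 24 h at 37 C, fixed, and imaged for lamellar phospholipid pits.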

“And” between values parts separate entries of the source, which are not always exact repeats. Equal entries are not always repeated. Results filed as inconclusive are left out. The source holds several records for some structures; these can differ, active in one and inactive in another. The source made the active and inactive calls. Unless noted, calls follow the shape of the dose curve; as a rule, active = well fitted curve in the direction sought with a large enough effect in the repeat runs; inconclusive = weak or mixed curves; inactive = no such curve, though single readings can be large; an effect the other way counts as inactive or inconclusive.

Estrogen receptor beta (Homo sapiens), sequence (Q92731 whole entry, looked up): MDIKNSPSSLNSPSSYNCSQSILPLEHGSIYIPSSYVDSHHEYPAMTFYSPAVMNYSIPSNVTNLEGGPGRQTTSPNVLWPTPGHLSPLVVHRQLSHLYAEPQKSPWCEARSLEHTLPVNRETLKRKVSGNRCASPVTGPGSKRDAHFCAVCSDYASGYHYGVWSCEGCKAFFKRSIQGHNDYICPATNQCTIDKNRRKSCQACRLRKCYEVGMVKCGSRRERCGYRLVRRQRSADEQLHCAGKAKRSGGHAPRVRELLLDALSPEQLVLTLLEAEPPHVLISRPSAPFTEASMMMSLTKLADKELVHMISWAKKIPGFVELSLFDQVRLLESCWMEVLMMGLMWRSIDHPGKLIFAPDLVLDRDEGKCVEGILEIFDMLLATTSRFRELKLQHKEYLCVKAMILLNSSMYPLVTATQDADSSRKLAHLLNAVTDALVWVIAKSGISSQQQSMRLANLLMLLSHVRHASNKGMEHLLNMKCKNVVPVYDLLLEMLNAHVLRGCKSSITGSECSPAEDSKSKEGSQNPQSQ
Thyrotropin receptor (Homo sapiens), sequence (P16473 whole entry, looked up): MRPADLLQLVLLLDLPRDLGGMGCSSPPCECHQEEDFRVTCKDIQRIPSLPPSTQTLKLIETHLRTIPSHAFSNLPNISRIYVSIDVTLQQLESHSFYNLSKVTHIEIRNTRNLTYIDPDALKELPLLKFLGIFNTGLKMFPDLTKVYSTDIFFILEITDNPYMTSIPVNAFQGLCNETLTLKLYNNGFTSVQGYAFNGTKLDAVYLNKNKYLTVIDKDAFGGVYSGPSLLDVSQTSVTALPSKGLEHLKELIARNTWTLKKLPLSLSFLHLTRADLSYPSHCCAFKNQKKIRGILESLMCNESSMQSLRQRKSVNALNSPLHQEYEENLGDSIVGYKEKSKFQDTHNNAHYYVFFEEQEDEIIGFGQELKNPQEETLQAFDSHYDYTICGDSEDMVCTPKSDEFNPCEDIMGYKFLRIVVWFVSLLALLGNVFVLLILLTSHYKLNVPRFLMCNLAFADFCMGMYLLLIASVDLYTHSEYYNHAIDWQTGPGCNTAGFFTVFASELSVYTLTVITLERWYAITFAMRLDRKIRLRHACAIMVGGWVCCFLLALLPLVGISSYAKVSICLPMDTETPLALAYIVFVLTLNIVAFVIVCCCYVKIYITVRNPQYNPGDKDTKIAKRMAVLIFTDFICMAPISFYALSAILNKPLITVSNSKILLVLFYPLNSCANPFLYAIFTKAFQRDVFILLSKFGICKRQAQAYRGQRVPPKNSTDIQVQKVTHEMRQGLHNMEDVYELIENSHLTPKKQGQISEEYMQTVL

As to `CC(=O)OC(c1ccccc1)C(Cl)(Cl)Cl` (centres undefined), the Potency result in [1], in assay [2], in [3], in [4], in [5] and in assay [6] was “inactive” in each case. For the same compound, the Potency entry in assay [7], in assay [8], in [9], in assay [10], in [11] and in assay [12] was “inactive” in each case. For the same compound, in assay [13], the result was inactive.

`CC(C)OC(=O)Cc1ccccc1`: the Potency result in assay [1], in [2], in assay [3], in assay [4], in assay [5] and in assay [6] was “inactive” throughout. Further, the Potency entry in [14], in assay [7], in assay [8], in [9], in assay [10] and in assay [11] was “inactive” in each case. Further, the Potency result in [12] and in assay [15] was “inactive” in each case. Besides, the outcome in assay [13] was inactive.

Regarding `O=[N+]([O-])c1cc(Cl)c(Cl)cc1Cl`, the Potency entry in [1], in assay [2], in [3], in [5], in assay [6] and in assay [14] was “inactive” throughout. Moreover, the Potency result in assay [7], in assay [8], in [16], in assay [17], in assay [10] and in assay [11] was “inactive” throughout. In addition, in assay [12], the Potency entry was “inactive”.

For the compound `c1ccc2c(c1)sc1ccccc12`, the Potency result in [1], in assay [2], in assay [3], in assay [5], in [6] and in assay [14] was “inactive” each time. Also, the Potency result in assay [7], in [8], in assay [10], in [11], in assay [12] and in assay [15] was “inactive” throughout. Besides, the compound was classed as inactive in assay [18] and in assay [13].

Turning to `CCC(C)(C)c1ccc(O)c(C(C)(C)CC)c1`, the Potency entry in assay [1], in assay [3], in assay [4], in [6], in assay [14] and in assay [7] was “inactive” in each case. Besides, the Potency entry in [8], in assay [12] and in assay [15] was “inactive” throughout. Also, the Potency was 67.8 µM (active) in assay [2]; 21.4 µM (active) and 24.3 µM (active) in assay [10]; 53.9 µM (active) and 30.6 µM (active) in assay [11]. Moreover, the result in assay [13] was inactive.

With `C=CCc1ccccc1O`, the Potency entry in assay [1], in [2], in assay [3], in [5], in assay [6] and in [14] was “inactive” throughout. In addition, the Potency result in assay [7], in [8], in [16], in assay [17], in assay [9] and in [10] was “inactive” each time. Also, the Potency entry in assay [11] and in [12] was “inactive” throughout.

Take `CCCCCCCCCCCC[N+](C)(C)CCOc1ccccc1`: the Potency result in assay [1], in assay [7], in assay [12] and in assay [15] was “inactive” throughout. Also, the Potency is 48.6 µM (active) and inactive in assay [2]; 54.5 µM (active) and inactive in [3]; 61.1 µM (active) and inactive in [5]; 24.3 µM (active) in [6]; 3.44 µM (active) and 473 nM (active) in assay [8]; 68.6 µM (active) in [9]. For the same compound, the Potency in assay [10] is 21.7 µM (active) and 11.9 µM (active); in assay [11], 19.3 µM (active) and 15 µM (active). Further, the compound was called inactive in assay [18] and in assay [13].

With `O=C(O)C(O)C(O)C(=O)O` (centres undefined), the Potency entry in [1], in assay [2], in assay [3], in [4], in assay [5] and in assay [6] was “inactive” throughout. Further, the Potency entry in assay [14], in assay [7], in assay [8], in assay [9], in assay [10] and in assay [11] was “inactive” throughout. Besides, the Potency result in assay [12] is “inactive”.
